From the supplement of paper PMC6607015
Where a name gives a salt, the structure may show the parent alone.

Legend:
Settings in all cases: compound concentration in added solution (µM; 5 µl added to 20 µl cells): 10; 18 h
[1] = tested on: A431; assay: LBPA endosome anti-LBPA integrated intensity (sum per cell), Z-score; higher = more LBPA staining
Procedure, shortened: (§1)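 Four 20× images per well were taken of HeLa MZ or A431 cells that had been seeded at 3,500 per well in 20 µl onto 5 µl of 10 µM compound solution in duplicate 384-well imaging plates. Before imaging, cells were incubated 18 h, fixed in 4% PFA and stained with 6C4 anti-LBPA antibody, filipin, propidium iodide and CellTracker green. Values are Z-scores normalised in AcuityXpress from MetaXpress-derived per-cell integrated LBPA or filipin intensity, either whole-cell or within LBPA endosomes.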

[2] = tested on: HeLa MZ; assay: as above
Procedure, shortened: as §1

[3] = tested on: A431; assay: whole-cell filipin (free cholesterol) integrated intensity, Z-score; higher = more cholesterol staining
Procedure, shortened: as §1

[4] = tested on: HeLa MZ; assay: as above
Procedure, shortened: as §1

[5] = tested on: A431; assay: filipin (cholesterol) integrated intensity within LBPA endosomes, Z-score; higher = more cholesterol in LBPA endosomes
Procedure, shortened: as §1

[6] = tested on: HeLa MZ; assay: as above
Procedure, shortened: as §1

Row | SMILES | LBPA endosome anti-LBPA integrated intensity (z-score) [1] | LBPA endosome anti-LBPA integrated intensity (z-score) [2] | whole-cell filipin (z-score) [3] | whole-cell filipin (z-score) [4] | filipin (z-score) [5] | filipin (z-score) [6]
1 | COc1cc(NS(=O)(=O)c2ccc(N)cc2)nc(OC)n1 [Sulfadimethoxine] | -0.522 | -0.857 | -0.62 | 0.132 | -0.482 | -0.404
2 | NC(=O)c1cnccn1 [Pyrazinamide] | -0.586 | -0.505 | -0.486 | -0.665 | -0.578 | -0.581
3 | O=C(NC(Cc1cc(=O)[nH]c2ccccc12)C(=O)O)c1ccc(Cl)cc1 (centres undefined) [Rebamipide] | -0.421 | -0.707 | -0.0406 | 0.196 | -0.423 | -0.367
4 | C#C[C@]1(O)CC[C@H]2[C@@H]3CCc4cc(O)ccc4[C@H]3CC[C@@]21C [Ethinylestradiol] | -0.522 | -1.4 | -0.139 | -0.678 | -0.442 | -0.49
5 | CN(C)CCOC(=O)C(c1ccccc1)C1(O)CCCC1 (centres undefined) [Cyclopentolate hydrochloride] | -0.331 | 0.664 | 0.119 | -0.332 | -0.39 | -0.209
6 | O=C1C(CC[S+]([O-])c2ccccc2)C(=O)N(c2ccccc2)N1c1ccccc1 (centres undefined) [Sulfinpyrazone] | -0.368 | 0.025 | 0.303 | -0.59 | -0.319 | -0.446
7 | Cc1cc(=O)oc2cc(O)ccc12 [Hymecromone] | -0.504 | -0.0954 | -0.674 | -0.684 | -0.459 | -0.528
8 | Clc1ccc(CCC(Cn2ccnc2)Sc2c(Cl)cccc2Cl)cc1 (centres undefined) [Butoconazole nitrate] | 1.95 | 2.23 | 1.71 | 2.17 | 2.22 | 2.14
9 | Nc1nc2c(ncn2COC(CO)CO)c(=O)[nH]1 [Ganciclovir] | -0.282 | 0.382 | -0.0797 | 0.0803 | -0.332 | -0.411
10 | CN1CCN(CCCN2c3ccccc3Sc3ccc(Cl)cc32)CC1 [Prochlorperazine dimaleate] | 2.82 | 1.36 | 0.00438 | -0.198 | 1.66 | 1.98
11 | O=c1[nH]c(=O)n([C@H]2C[C@H](O)[C@@H](CO)O2)cc1C(F)(F)F [Trifluridine] | -0.394 | 0.648 | 3.04 | 3.8 | -0.544 | -0.762
12 | N[C@@H](Cc1cc(I)c(Oc2ccc(O)c(I)c2)c(I)c1)C(=O)O [Liothyronine] | -0.519 | 0.00578 | -0.411 | -0.281 | -0.479 | -0.592
13 | CCOC(=O)C(C)(C)Oc1ccc(Cl)cc1 [Clofibrate] | -0.34 | -0.523 | -0.116 | -0.429 | -0.352 | -0.657
14 | CC(C(O)c1ccc(O)cc1)N1CCC(Cc2ccccc2)CC1 (centres undefined) [Ifenprodil tartrate] | 0.387 | -0.296 | 0.502 | 0.445 | 0.406 | 0.378
15 | Cc1cn[nH]c1 [Fomepizole] | -0.605 | -0.603 | -0.686 | -0.874 | -0.557 | -0.633
16 | CCCCCCCN(CC)CCCC(O)c1ccc(NS(C)(=O)=O)cc1 (centres undefined) [Ibutilide fumarate] | 0.46 | 1.54 | 0.561 | 0.166 | 0.22 | 0.621
17 | O=C(C1CCCCC1)N1CC(=O)N2CCc3ccccc3C2C1 (centres undefined) [Praziquantel] | -0.253 | -0.0737 | -0.0988 | 0.0128 | -0.417 | -0.225
18 | CNS(=O)(=O)Cc1ccc2[nH]cc(CCN(C)C)c2c1 [Sumatriptan succinate] | -0.406 | 0.265 | -0.574 | -0.339 | -0.423 | -0.484
19 | CC(=C(CCO)SSCC1CCCO1)N(C=O)Cc1cnc(C)nc1N (stereo in doubt) [Fursultiamine Hydrochloride] | -0.412 | -0.276 | -0.00261 | 0.173 | -0.513 | -0.472
20 | NC[C@H]1O[C@H](O[C@H]2[C@H](O)[C@@H](O[C@H]3O[C@H](CO)[C@@H](O)[C@H](N)[C@H]3O)[C@H](N)C[C@@H]2N)[C@H](N)C[C@@H]1O [Tobramycin] | -0.535 | -1.57 | -0.669 | -0.773 | -0.528 | -0.681
21 | CNc1ncnc2c1ncn2[C@@H]1O[C@H](CO)[C@@H](O)[C@H]1O [N6-methyladenosine] | -0.364 | 0.218 | -0.443 | 0.122 | -0.45 | -0.43
22 | C=CC(N)CCC(=O)O (centres undefined) [Vigabatrin] | -0.513 | -0.602 | -1.01 | -0.729 | -0.566 | -0.59
23 | CN(C)[C@@H]1C(O)=C(C(N)=O)C(=O)[C@@]2(O)C(O)=C3C(=O)c4c(O)ccc(Cl)c4[C@@](C)(O)[C@H]3C[C@@H]12 [Chlortetracycline hydrochloride] | -0.612 | -0.752 | -1.07 | -1.11 | -0.66 | -0.819
24 | CN(CCOc1ccc(CC2SC(=O)NC2=O)cc1)c1ccccn1 (centres undefined) [Rosiglitazone Hydrochloride] | -0.367 | 0.286 | 0.193 | 0.897 | -0.277 | -0.0127
